Data reported in PubChem BioAssay.
Activity calls are given as the source filed them.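 How the source made its calls, unless noted: active means inhibition above 20% together with a positive visual image hit; inconclusive means visual image hit but inhibition not above 20%; inactive means no visual image hit.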

Assay: inhibitors of TNFa-induced NFkB p65 translocation, primary screen, imaging, HUVEC, MLSMR starter and 10KST1 sets (AID 438);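 further: compound added about 3h40 before a 20 min TNFalpha stimulation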;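 on inhibition: signal is the nuclear over cytoplasmic p65 intensity ratio per well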
Settings: HUVEC TNFa-induced p65 nuclear translocation; cell count: measured here: nuclei count (cytotoxicity indicator), at 2.08 µM; inhibition: at 2 µM, stronger effect = higher value, 0% TNFa-plus-vehicle, 100% no-TNFa wells

Row | Structure (SMILES) | cell count | inhibition
1 | COC(=O)C(NC(C)=O)(Nc1ccccn1)C(F)(F)F (stereo unspecified) | 499 | -0.5% (inactive)
2 | CCOC(=O)c1ccc2nc(NC(NC(C)=O)(C(=O)OC)C(F)(F)F)sc2c1 (stereo unspecified) | 520 | -8.2% (inactive)
3 | Cc1nc2sc(C#N)c(N)c2c2c1CCCC2 | 603 | 0.2% (inactive)
4 | COCc1cc(=O)[nH]c(Nc2nc3ccccc3o2)n1 | 597 | -4.5% (inactive)
5 | Cc1c(O)c(CN2CCCCC2)cc2c3c(c(=O)oc12)CCC3 | 706 | -5.5% (inactive)
6 | O=C(C1CC1(c1ccccc1)c1ccccc1)N1CCOCC1 (stereo unspecified) | 402 | -6.3% (inactive)
7 | Cn1c(=O)[nH]c(=O)c2c1nc(N(CCO)Cc1ccccc1)n2Cc1ccccc1Cl | 650 | 4.6% (inactive)
8 | CC1(C)CNC(=O)c2sc(N3CCOCC3)nc2C1 | 330 | -0.5% (inactive)
9 | CCOC(=O)CNC(=O)Nc1ccccc1C(=O)OC | 676 | -2.9% (inactive)
10 | CC(=O)C1=C(O)C(=O)N(c2ccc(C(=O)O)cc2)C1c1ccccc1 (stereo unspecified) | 669 | 4.5% (inactive)
11 | Cn1c(=O)n(Cc2ccccc2)c(=O)c2c1nc(NCC1CCCO1)n2Cc1ccccc1 (stereo unspecified) | 665 | -8% (inactive)
12 | c1ccc(CN2CCN(c3ncnc4c3[nH]c3ccccc34)CC2)cc1 | 599 | -13.1% (inactive)
13 | Cc1nnc2n(-c3ccccc3)c(=O)c3c4c(sc3n12)CCCC4 | 661 | -4.7% (inactive)
14 | COc1ccc2c(c1)n([O-])c1c([n+]2=O)CCC1 | 640 | -4.7% (inactive)
15 | Cc1cc2c(c(=O)o1)C(Cc1ccccc1)C(C#N)=C(N)O2 (stereo unspecified) | 706 | -3.3% (inactive)
16 | c1ccc2c(c1)[nH]c1c(N3CCC4(CC3)OCCO4)ncnc12 | 543 | -0.4% (inactive)
17 | CCOC(=O)c1ccc(N=Cc2nc(-c3ccccc3)oc2OC(C)=O)cc1 | 794 | -6.6% (inactive)
18 | CCN1CCc2c(C#N)c(N3CCCCC3)nc(NCc3ccccc3)c2C1 | 466 | -4.8% (inactive)
19 | Cc1cc(C)n(C(=O)CNC(=O)C2COc3ccccc3O2)n1 (stereo unspecified) | 659 | -7.8% (inactive)
20 | CCCCOc1ccccc1C(=O)NCCCC(=O)O | 531 | -3.8% (inactive)

Row | Structure (SMILES) | cell count | inhibition
21 | OCCNc1ncnc2c1c(-c1ccccc1)c(-c1ccccc1)n2Cc1ccco1 | 567 | -6.9% (inactive)
22 | COc1ccc(CCn2c(=N)c(C#N)cc3c(=O)n4ccccc4nc32)cc1 | 529 | 1.4% (inactive)
23 | Cc1nc2ccccc2cc1O | 395 | -0.5% (inactive)
24 | COC(=O)CNC(=O)c1c(C)cc(=O)oc1C | 481 | 1.6% (inactive)
25 | Cc1c(NC(=O)c2ccc(=O)oc2)c(=O)n(-c2ccccc2)n1C | 553 | -12.6% (inactive)
26 | Cc1ccc(C(=O)/C=C/Nc2cccc(O)c2)cc1 | 368 | -4.7% (inactive)
27 | CCn1nc(NC(=O)c2cccnc2)c2cc3ccccc3nc21 | 522 | -0.4% (inactive)
28 | Cc1ccc(/C=N/n2nnnc2N)o1 | 674 | -1.3% (inactive)
29 | Cc1ccc2[nH]c3c(N4CCOCC4)ncnc3c2c1 | 599 | -3.9% (inactive)
30 | O=C(Nc1ccccn1)NC(C(F)(F)F)C(F)(F)F | 669 | -2.9% (inactive)
31 | CC(=O)c1c(OCC(=O)O)ccc2c(C)cc(=O)oc12 | 717 | 0.3% (inactive)
32 | O=C(NC1CCS(=O)(=O)C1)c1c(NC(=O)C2COc3ccccc3O2)sc2c1CCCC2 (stereo unspecified) | 657 | -7% (inactive)
33 | Cc1cc(O)c(C(C)C)cc1N=C1CSC(=O)N1 | 428 | -5.3% (inactive)
34 | O=C1C2ON(c3ccccc3)C(c3cccnc3)C2C(=O)N1c1ccccc1 (stereo unspecified) | 667 | -4.7% (inactive)
35 | COc1ccccc1N=Cc1nc(-c2ccccc2)oc1OC(C)=O | 451 | -8.2% (inactive)
36 | Fc1ccc(-c2cnc[nH]2)cc1 | 501 | 0.1% (inactive)
37 | Nn1c(SCC(=O)Nc2ccc3c(c2)OCCO3)nnc1C(F)(F)F | 598 | 0% (inactive)
38 | CN(C)/C=C1\N=C(c2ccc(Cl)cc2Cl)OC1=O | 698 | -4.8% (inactive)
39 | CCOc1ccccc1N1CCN(c2nc3ccccc3nc2C(C#N)C(=O)OC)CC1 (stereo unspecified) | 535 | 0.2% (inactive)

Assay: inhibitors of mutant huntingtin aggregation, primary screen, imaging, exon1htt(103Q)mCFP cells, high-content imaging (AID 483;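 active means visual image review flags a hit and inhibition of aggregation exceeds 20%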;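 further: compound exposure lasted 3 days before fixation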;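 on nuclei count: percent of the per-plate median nuclei count of sample wells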)
Settings: exon1htt(103Q)mCFP cell line, aggregate imaging, at 2 µM; inhibition of aggregation: stronger effect = higher value; nuclei count: measured here: cell count, toxicity

Row | Structure (SMILES) | inhibition of aggregation | nuclei count [%]
40 | COC(=O)C(NC(C)=O)(Nc1ccccn1)C(F)(F)F (stereo unspecified) | 12.2% (inactive) | 111
41 | CCOC(=O)c1ccc2nc(NC(NC(C)=O)(C(=O)OC)C(F)(F)F)sc2c1 (stereo unspecified) | -4% (inactive) | 93.1
42 | Cc1nc2sc(C#N)c(N)c2c2c1CCCC2 | -143% (inactive) | 3.6
43 | COCc1cc(=O)[nH]c(Nc2nc3ccccc3o2)n1 | 5.2% (inactive) | 87.4
44 | Cc1c(O)c(CN2CCCCC2)cc2c3c(c(=O)oc12)CCC3 | 2.7% (inactive) | 106
45 | O=C(C1CC1(c1ccccc1)c1ccccc1)N1CCOCC1 (stereo unspecified) | 13.6% (inactive) | 80.6
46 | Cn1c(=O)[nH]c(=O)c2c1nc(N(CCO)Cc1ccccc1)n2Cc1ccccc1Cl | -19.3% (inactive) | 139
47 | CC1(C)CNC(=O)c2sc(N3CCOCC3)nc2C1 | -17.3% (inactive) | 76.6
48 | CCOC(=O)CNC(=O)Nc1ccccc1C(=O)OC | -5.8% (inactive) | 83.8
49 | CC(=O)C1=C(O)C(=O)N(c2ccc(C(=O)O)cc2)C1c1ccccc1 (stereo unspecified) | 10.3% (inactive) | 101
50 | Cn1c(=O)n(Cc2ccccc2)c(=O)c2c1nc(NCC1CCCO1)n2Cc1ccccc1 (stereo unspecified) | -1.5% (inactive) | 104
51 | c1ccc(CN2CCN(c3ncnc4c3[nH]c3ccccc34)CC2)cc1 | 10.3% (inactive) | 94.4
52 | Cc1nnc2n(-c3ccccc3)c(=O)c3c4c(sc3n12)CCCC4 | 8% (inactive) | 95.5
53 | COc1ccc2c(c1)n([O-])c1c([n+]2=O)CCC1 | -32.6% (inactive) | 113
54 | Cc1cc2c(c(=O)o1)C(Cc1ccccc1)C(C#N)=C(N)O2 (stereo unspecified) | -2.1% (inactive) | 80.9
55 | c1ccc2c(c1)[nH]c1c(N3CCC4(CC3)OCCO4)ncnc12 | -24.1% (inactive) | 94.4
56 | CCOC(=O)c1ccc(N=Cc2nc(-c3ccccc3)oc2OC(C)=O)cc1 | -2.7% (inactive) | 98.2
57 | CCN1CCc2c(C#N)c(N3CCCCC3)nc(NCc3ccccc3)c2C1 | 16.8% (inactive) | 89.7
58 | Cc1cc(C)n(C(=O)CNC(=O)C2COc3ccccc3O2)n1 (stereo unspecified) | -13.6% (inactive) | 105
59 | CCCCOc1ccccc1C(=O)NCCCC(=O)O | -44.1% (inactive) | 119

Row | Structure (SMILES) | inhibition of aggregation | nuclei count [%]
60 | OCCNc1ncnc2c1c(-c1ccccc1)c(-c1ccccc1)n2Cc1ccco1 | 1.6% (inactive) | 114
61 | COc1ccc(CCn2c(=N)c(C#N)cc3c(=O)n4ccccc4nc32)cc1 | -0.9% (inactive) | 100
62 | Cc1nc2ccccc2cc1O | 21.5% (inactive) | 80.3
63 | COC(=O)CNC(=O)c1c(C)cc(=O)oc1C | 1.6% (inactive) | 110
64 | Cc1c(NC(=O)c2ccc(=O)oc2)c(=O)n(-c2ccccc2)n1C | 1.2% (inactive) | 78.4
65 | Cc1ccc(C(=O)/C=C/Nc2cccc(O)c2)cc1 | -12% (inactive) | 106
66 | CCn1nc(NC(=O)c2cccnc2)c2cc3ccccc3nc21 | -3.3% (inactive) | 104
67 | Cc1ccc(/C=N/n2nnnc2N)o1 | 3.9% (inactive) | 132
68 | Cc1ccc2[nH]c3c(N4CCOCC4)ncnc3c2c1 | 18.9% (inactive) | 82.9
69 | O=C(Nc1ccccn1)NC(C(F)(F)F)C(F)(F)F | -15.1% (inactive) | 118
70 | CC(=O)c1c(OCC(=O)O)ccc2c(C)cc(=O)oc12 | 10.5% (inactive) | 97.8
71 | O=C(NC1CCS(=O)(=O)C1)c1c(NC(=O)C2COc3ccccc3O2)sc2c1CCCC2 (stereo unspecified) | 3% (inactive) | 97.6
72 | Cc1cc(O)c(C(C)C)cc1N=C1CSC(=O)N1 | 10.4% (inactive) | 60.9
73 | O=C1C2ON(c3ccccc3)C(c3cccnc3)C2C(=O)N1c1ccccc1 (stereo unspecified) | -1.5% (inactive) | 104
74 | COc1ccccc1N=Cc1nc(-c2ccccc2)oc1OC(C)=O | -25.8% (inactive) | 84.2
75 | Fc1ccc(-c2cnc[nH]2)cc1 | -41% (inactive) | 64.4
76 | Nn1c(SCC(=O)Nc2ccc3c(c2)OCCO3)nnc1C(F)(F)F | -32.9% (inactive) | 105
77 | CN(C)/C=C1\N=C(c2ccc(Cl)cc2Cl)OC1=O | 8.1% (inactive) | 71.7
78 | CCOc1ccccc1N1CCN(c2nc3ccccc3nc2C(C#N)C(=O)OC)CC1 (stereo unspecified) | -3.8% (inactive) | 106
